Source: PubChem
In the library only some 11% were active in any assay of this set; here they are far more common.
G9a block – G9a (human) methyltransferase inhibition | Q96KQ7 | G9a H3K9 monomethylation, AlphaScreen, 2 h | Potency, µM (top dose mostly 102 µM), for inactives: top-dose activity, negative = inhibition, actives largely listed as inhibitors | 8.8% of 350,000 active | AID 504332; note: potency is the fitted concentration of half-maximal effect; nearly all actives have a fitted effect of over 75% in size
Target sequence (Q96KQ7 913-1193 limits assumed): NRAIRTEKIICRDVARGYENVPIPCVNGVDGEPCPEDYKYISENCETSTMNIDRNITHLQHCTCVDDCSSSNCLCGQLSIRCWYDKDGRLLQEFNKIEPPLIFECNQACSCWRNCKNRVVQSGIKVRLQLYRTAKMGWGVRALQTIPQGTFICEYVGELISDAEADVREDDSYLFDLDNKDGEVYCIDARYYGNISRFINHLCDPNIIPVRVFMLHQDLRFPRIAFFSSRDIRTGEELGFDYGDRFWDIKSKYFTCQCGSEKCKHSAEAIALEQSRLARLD
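Readings reflect AlphaScreen signal from monomethyl-H3K9 antibody detection. HMT at 20 nM; substrate b-H3K9 500 nM; cofactor SAM 20 uM; 2 h RT reaction; compounds tested as titrations in qHTS with 15 min preincubation.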
FBPA coupling cs – counter-screen for Giardia aldolase inhibitors: coupling enzyme system; AID 2472; activity change, negative = inhibition, % at 58.2 µM, hits read low; coupling enzyme system counterscreen, AmpLite Red fluorescence; 0.67% of 290,000 active; in the data active = activity change below about -30%
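Counterscreen lacking aldolase: glyceraldehyde-3-phosphate coupling-enzyme reagent preincubated 10 min at RT with compound (at 57.5 uM final), then substrate/coupling system with AmpLite Red added; fluorescence read at 525/598 nm after 20 min RT.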
Tau fluor cs – counter-screen for tau fibril formation inhibitors. Potency, µM (highest dose often 57.7 µM), for the others: at the top dose activity change, negative = decrease. AID 1463. 0.93% of 280,000 active. tau K18 P301L Alexa594 fluorescence, heparin fibrillization; note: potency is the fitted concentration of half-maximal effect; nearly all actives have a fitted effect of over 55% in size
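Human tau K18 P301L (15 uM unlabeled, 0.24 uM Alexa 594-labeled) in 100 mM sodium acetate pH 7 with 20 uM heparin, 6 hr at 37 C. ThT 30 uM added, 1 hr ambient; Alexa 594 FP and total fluorescence read at 555/632 nm.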
Sfp inh – Sfp phosphopantetheinyl transferase inhibition; Biochemical Sfp PPTase activity, qHTS; 3.5% of 310,000 active; Potency, µM, for the others: largest response in the series, negative = inhibition, most hits filed as inhibitors; Q9F4F7; AID 1490;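 note: the enzyme is Sfp with the accession as filed and its product quenches rhodamine fluorescence; potency is the fitted concentration of half-maximal effect; 0% = enzyme reaction without inhibitor and -100% = no enzyme wells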
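Step 1, compound plus 15 nM Sfp-PPTase, 15 min, room temperature. Step 2, add rhodamine-CoA (5 uM) and BHQ-2-YbbR (12.5 uM). Step 3, read 525/598 nm fluorescence at 0 and 30 min.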
Tau fibril ThT – inhibitors of human tau fibril formation, thioflavin T binding; recombinant tau K18 P301L (four-repeat tau fragment), heparin-induced fibrillization, ThT fluorescence; P10636; Potency, µM (series often up to 57.4 µM), without a hit: top-dose activity, negative = inhibition, most hits filed as inhibitors; 2.1% of 270,000 active; note: potency is the fitted concentration of half-maximal effect; nearly all actives have a fitted effect of over 55% in size
Target sequence (P10636 561-689 P618L limits assumed): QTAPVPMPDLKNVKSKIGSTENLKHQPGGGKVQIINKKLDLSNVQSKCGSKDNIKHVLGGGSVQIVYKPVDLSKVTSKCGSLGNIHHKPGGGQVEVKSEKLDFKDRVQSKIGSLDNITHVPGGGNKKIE
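K18 P301L tau (15 uM + 0.24 uM Alexa 594-tagged), heparin 20 uM, NaOAc pH 7, 6 h 37 C; ThT 30 uM, 1 h RT, ex 450/em 510 nm.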
Tau fibril FP – blocks human tau fibril formation measured by polarization; P10636; K18 P301L tau heparin fibrillization, Alexa594 FP, 6 h; Potency, µM (highest dose often 57.7 µM), for the others: at the top dose activity, negative = inhibition, most hits filed as inhibitors; 0.39% of 280,000 active; AID 1468; note: potency is the fitted concentration of half-maximal effect; nearly all actives have a fitted effect of over 55% in size
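Human K18 P301L fragment (15 uM unlabeled plus 0.24 uM Alexa 594-labeled) in 100 mM sodium acetate pH 7 with compound, aggregation induced by 20 uM heparin for 6 hr at 37 C. ThT (30 uM) added for 1 hr, then Alexa 594 FP read.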
Active calls of the source: *; ? = inconclusive; . = no result given; [ ] = another dose, or the depositor's remark. Unless noted, calls come from the whole dose curve; as a rule, active = well fitted curve in the direction sought with a large enough effect; inconclusive = small, poorly fitted or top-dose-only effect, or another doubt; inactive = no such curve, though single readings can be large; an effect the other way counts as inactive or inconclusive. Unless noted, % is set by controls: 0 for no effect and ±100 for the full control effect.

SMILES	G9a block	FBPA coupling cs	Tau fluor cs	Sfp inh	Tau fibril ThT	Tau fibril FP
CC(=O)C1CCC2C3CC(C)C4=CC(=O)CC[C@@]4(C)C3C(O)C[C@@]12C (some centres undefined)	-2%[2.33 µM]	1	-7%	-5%	0%	3%
O=S(=O)(Nc1ccc(N2CCCCC2)cc1)c1cccs1	35µM*	-1	-28%	-24%	?	-8%
CCOC(=O)N1CCN(C(=O)CN(c2cc(C)ccc2OC)S(=O)(=O)c2ccc(C)cc2)CC1	?	.	-5%	.	-4%	8%
CC(C)N(c1ccccc1)c1ccc(NC(=S)NCCN(C)C)cc1	45µM*	4	-24%	-15%	-15%	-2%
COc1ccc(N=C2S/C(=C\c3ccc(N4CCOCC4)o3)C(=O)N2CCc2c[nH]c3ccccc23)cc1	?	-1	?	4µM*	14µM*	6%
CN(C)C(=S)Nc1ccc2c(c1)OCCO2	-23%	3	1%	-3%	-2%	-6%
CC(=O)N1CCN(C(=O)CSc2nnc(C)n2-c2ccccc2)CC1	3%	3	.	4%	.	.
CCOC(=O)Cc1csc(N/N=C/c2ccccc2)n1	14%[59 µM]	2	-20%	-15%	?	15%
CC1CC(C)CN(C(=O)CCc2nnc3ccc(N4CCCCC4)nn23)C1 (centres undefined)	79µM*	-1	.	7%	.	.
COc1ccccc1CNC(=O)CSc1nc2nc(C)c(Cc3ccccc3Cl)c(C)n2n1	-22%[59 µM]	.	-16%	.	?	-5%
COC(=O)c1sccc1NC(=S)Nc1ccccc1	50µM*	0	-1%	19%	-5%	-1%
C=CCSc1ncnc2c1oc1nc3c(cc12)COC(C)(C)C3	-2%	-3	-16%	13%	-9%	0%
CN(C)/C=C1\C(=O)N(c2ccc([N+](=O)[O-])cc2)N=C1c1ccccc1	?	0	?	-8%	18µM*	?
COc1cccc(-n2c(=O)c3c(C)c(C(=O)N(C)C)sc3n(Cc3ccc(F)cc3Cl)c2=O)c1	0%[59 µM]	.	0%	.	6%	-5%
CCc1nn(CC(=O)NCCCN2CCOCC2)c(=O)c2cc3sccc3n12	12%	.	.	17%	.	.
Cc1ccc(C)c(-n2c(-c3ccc4c(c3)OCO4)n[nH]c2=S)c1	4µM*	4	-10%	-2%	-15%	-7%
CCCCn1c(N)c(N(CC(C)C)C(=O)c2ccco2)c(=O)[nH]c1=O	50µM*	.	.	.	.	.
CCC(=O)Nc1cccc(-c2nnc(SCC(=O)c3ccccc3)n2C)c1	?	2	-3%	79µM*	?	6%
O=C1N(Cc2cccc(Cl)c2)C[C@@H]2C[C@@H](c3cccc4cccnc34)N3CCC[C@@]123	.	3	2%	5%	-7%	1%
CC(C)COc1ccc(C(=O)Nc2sc3c(c2C(=O)O)CC(C)(C)OC3)cc1	-26%	10	?	-23%	16µM*	-8%
COc1ccc(/C=C2/C(=O)N(c3ccccc3)N=C2C)cc1OC	71µM*	1	.	13%	.	.
COC(=O)c1cc2occc2n1Cc1nc(-c2cccc(Br)c2)oc1C	4%[59 µM]	.	-11%	.	3%	-3%
COCCCN=C1NN=C(c2cc(C)n(-c3ccccc3F)c2C)CS1	50µM*	-3	-14%	?	?	-6%
Cc1ccc(-c2csc(NC(=O)c3ccc(Br)cc3)c2C(=O)O)cc1	14%	-30*	.	17%	.	.
O=C(NC1(C(F)(F)F)C(=O)Nc2c1c(=O)[nH]c(=O)n2-c1ccc(F)cc1)c1ccccc1 (centres undefined)	10%[59 µM]	.	-4%	.	-7%	-1%
SMILES	G9a block	FBPA coupling cs	Tau fluor cs	Sfp inh	Tau fibril ThT	Tau fibril FP
COc1ccc(/C=C(\C#N)c2nc3ccccc3n2C)c(OC)c1	-11%[59 µM]	.	?	.	14µM*	7%
O=C(c1cccnc1)N1CCN(C(=O)c2ccccc2F)CC1	3%[12.7 µM]	1	-2%	15%	-7%	-4%
COC(=O)C1=CN(c2ccc(F)cc2)C=C(C(=O)OC)C1c1ccc([N+](=O)[O-])cc1	-7%	-1	.	-4%	.	.
O=C1CCCN1CCCNC(=S)Nc1ccc(Nc2ccccc2)cc1	.	8	?	56µM*	?	1%
COc1ccc(N2CCN(CCNC(=O)Nc3ccc([N+](=O)[O-])cc3OC)CC2)cc1	45µM*	-3	.	5%	.	.
O=S(=O)(c1ccc2nc(COc3ccccc3)[nH]c2c1)N1CCOCC1	50µM*	3	-6%	11%	-1%	0%
CC(C)CN(C(=O)c1cc2ccccc2o1)c1c(N)n(CC(C)C)c(=O)[nH]c1=O	50µM*	4	-5%	11%	-4%	1%
CCCCOc1ccc(/C=C2/Sc3ccccc3C2=O)cc1	-31%[12.7 µM]	-1	?	-3%	3.5µM*	1%
O=C(O)c1ccc(-n2cccc2/C=C2/SC(=O)N(CC(=O)N3CCCC3)C2=O)cc1	8.9µM*	-3	.	-8%	.	.
C[C@H](NC(=O)C1CC(=O)N(c2ccc3c(c2)OCO3)C1)C(=O)NC1CCCC1 (some centres undefined)	10%	-2	.	17%	.	.
COc1ccccc1N1C(=O)C(Cl)=C(N2CCCC2)C1=O	16%[0.501 µM]	0	.	-4%	.	.
CCN(CC(=O)Nc1ccc(OC)cc1)C(=O)c1ccc([N+](=O)[O-])cc1	1%	0	-5%	-22%	-4%	-4%
CCOc1ccc(Cc2onc3c2C(=O)CC(C)(C)C3)cc1OCC	-5%	4	-7%	-2%	2%	1%
CCCn1c(C(=O)OC)cc2c1ccn2-c1ccc(F)cc1	71µM*	.	-25%	?	?	1%
CCS(=O)(=O)Nc1cccc(C2=NN(S(=O)(=O)c3ccccc3)C(c3ccco3)C2)c1 (centres undefined)	?	-4	?	?	.	-20%
Cc1ccc2c(ccc[n+]2CC(=O)c2ccccc2)c1	-4%[59 µM]	6	-4%	9%	-8%	2%
COc1ccc2[nH]cc(CCNC(=O)Nc3cccc(F)c3)c2c1	-29%[59 µM]	.	25µM*[quencher]	.	?	?
COc1nnnc2c1sc1nc(N3CCOCC3)c3c(c12)CC(C)(C)OC3	2%	1	-5%	19%	-5%	-1%
COC(=O)/C(=C/c1cn(C)c2ccccc12)[N+](=O)[O-]	?	-18	-7%	56µM*	-20%	-3%
OC(c1ccccc1)(c1ccccc1)c1ccn[nH]1	-16%[2.33 µM]	.	.	.	.	.
CCN=C1NN=C(c2ccc(C)cc2)CS1	32µM*	.	-29%	?	?	-21%
CCOc1ccc(OCC(=O)N(C)c2c(N)n(Cc3ccccc3)c(=O)[nH]c2=O)cc1	-20%[12.7 µM]	.	.	.	.	.
